High-throughput results: PubChem, National Center for Advancing Translational Sciences (NCATS)
HCMV antiviral: qHTS Assay for inhibitors of the human cytomegalovirus (HCMV); HFF cells, HCMV-luciferase reporter, 72 h; hits give low values; activity change, negative = inhibition, % at 57.5 µM; hit rate 4.5% among 410,000; AID 1259415, 2018; in the data active = activity change below about -60%; inconclusive = no clear call, values can overlap the other calls; inactive = above about -39%
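Luciferase read-out from HCMV-luciferase-infected HFFs (MOI 1 PFU/cell) 72 h post infection at 37C; compounds added after 16 h cell attachment; activity normalized between buffer-only basal and Salinomycin (10uM) inhibitor controls.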
Vaccinia mCherry: qHTS for Stage-Specific Inhibitors of Vaccinia Orthopoxvirus: mCherry Reporter Primary qHTS | AID 720579, 2013 | Potency, µM (top dose mostly 36.5 µM), hits mostly inhibitors | Vaccinia virus mCherry reporter infection, fluorescence | hit rate 0.63% among 310,000; calls by dose curve; tested in A549 cells; note: nearly all actives have a fitted effect of over 35% in size
FMDV inh: High Throughput Screening for Foot and Mouth Disease Virus Antivirals; hit rate 1.2% among 410,000; FMDV antiviral cell-based qHTS; Potency, µM (doses to about 57.9 µM), hits mostly inhibitors; calls by dose curve; tested in HEK293T cells; note: read-out not given here; nearly all actives have a fitted effect of over 45% in size
VACV Venus inh: qHTS for Stage-Specific Inhibitors of Vaccinia Orthopoxvirus: Venus Reporter Primary qHTS. Vaccinia virus Venus reporter expression, fluorescence. Potency, µM (titrated, usually from 36.5 µM), most hits filed as inhibitors. hit rate 0.46% among 330,000. AID 720580, 2013; calls by dose curve; tested in A549 cells; note: nearly all actives have a fitted effect of over 30% in size
Lassa entry inh: qHTS for Inhibitors of binding or entry into cells for Lassa Virus; AID 540256, 2011; Lassa virus pseudotype entry inhibition, cell reporter; Potency, µM (series often up to 37.9 µM), most hits filed as inhibitors; hit rate 1.2% among 300,000; calls by dose curve; tested in HEK293 cells; note: nearly all actives have a fitted effect of over 50% in size
MARV entry inh: qHTS for inhibitors of binding or entry into cells for Marburg Virus | Potency, µM (highest dose often 37.8 µM), hits mostly inhibitors | Marburg virus pseudotyped entry inhibition, cell reporter | hit rate 1.8% among 300,000; calls by dose curve; tested in HEK293 cells
Hits are given with their value; i = inactive; ? = inconclusive; nt = no result shown; [ ] = dose if it differs, or a comment. In the library only some 6.5% were active in any assay of this set; here they are far more common.

SMILES	HCMV antiviral	Vaccinia mCherry	FMDV inh	VACV Venus inh	Lassa entry inh	MARV entry inh
COc1ccc(CCN2C(=O)c3[nH]nc(-c4ccccc4O)c3C2c2cccc(OC)c2)cc1 (centres undefined)	-71	?	i	?	?	13µM
COc1ccc(-c2nc3cc(NC(=O)Cc4ccc(OC)c(OC)c4)ccc3o2)cc1	-76	nt	?	nt	i	?
COc1ccccc1Cn1c(=S)[nH]c2cc(C(=O)N3CCCC3)ccc2c1=O	i	nt	i	nt	nt	nt
COc1ccc(NC(=O)COc2ccccc2C(N)=O)cc1S(=O)(=O)N1CCCCC1	i	i	i	i	nt	nt
CCCCCCCCCC[n+]1ccc(/C=C/c2ccc(N(C)C)cc2)c2ccccc21	nt	i	nt	nt	nt	nt
Cc1ccc(C2CC(=O)C=C(NCC(C)C)C2)cc1 (centres undefined)	-81.3	i	i	i	i	i
Cc1cc(OCCOCCNC(C)C)cc(C)c1Cl	i	nt	i	i	?	?
CN(C(=O)CSc1nc2ccc(NC(=O)c3cccc(F)c3)cc2s1)c1ccccc1	-74.6	i	?	i	i	?
CN(C)c1ccc(/C=C/c2sc3ccccc3[n+]2Cc2ccccc2)cc1	nt	i	nt	i	nt	nt
CCNC(=O)c1ccc2c(c1)C1C3CCC(C3)C1C(c1ccccc1)N2 (centres undefined)	-63	?	i	?	?	i
Cc1cccc(N(Cc2ccccc2)C(=O)c2cc(S(=O)(=O)N3CCOCC3)ccc2Cl)c1	?	i	i	i	?	13µM
COc1ccc(N(C)S(=O)(=O)c2cccc(C(=O)N(C)Cc3ccc(C)o3)c2)cc1	i	i	i	i	5.01µM	?
CCC(=O)NC1Cc2ccccc2C(c2ccccc2)C1 (centres undefined)	nt	i	i	i	nt	nt
Cc1ccc(C2c3c(-c4ccccc4O)n[nH]c3C(=O)N2CCc2ccccc2)cc1 (centres undefined)	-94	i[7.34 µM]	i	i[7.34 µM]	?	?
CN1CCN(c2ccc(-c3cccc(NC(=O)COc4ccc(Cl)cc4Cl)c3)nn2)CC1	i	i	?	i	4.5µM	?
COc1ccc(CC(=O)NCCc2cn(C)c3ccccc23)cc1OC	i	nt	nt	nt	nt	nt
CCS(=O)(=O)c1nc(S(=O)(=O)c2ccc(Cl)cc2)c(N2CCc3ccccc3C2)s1	-73	i	i	i	?	?
Cc1ccc(S(=O)(=O)NCC(c2ccc(N(C)C)cc2)N2CCCC2)cc1 (centres undefined)	i	i	i	i	i	nt
COC(=O)c1ccccc1-c1cc(C)cc2c1OC(CNC(=O)c1cc(C)n(C)n1)C2 (centres undefined)	nt	i	i	i	nt	nt
COc1ccccc1NC(=O)Cn1nnc(-c2ccccc2NS(=O)(=O)c2ccccc2)n1	-67	?	?	i	?	?
CCCCC/C=C\C\C=C/C=C/C=C/[C@@H](SC[C@H](NC(=O)CC[C@H](N)C(=O)O)C(=O)NCC(=O)O)[C@@H](O)CCCC(=O)O	nt	i[0.293 µM]	i[0.463 µM]	i[0.293 µM]	nt	nt
Cc1ccc2[nH]c3c(c2c1)CCCC3NC(=O)CCl (centres undefined)	nt	i	i	i	8.9µM	5.6µM
C=C1CCC[C@]2(C)C[C@H]3OC(=O)C(CN4CCCCC4CO)[C@H]3CC12 (some centres undefined)	-92	3.2µM	?	2.5µM	i	11µM
Cc1ccc(C)c(NC(=S)N2CCN(S(=O)(=O)c3ccccc3)CC2)c1	-71.4	i	i	i	i	i
Nc1ccc(C2(c3ccc(N)cc3)c3ccccc3-c3ccccc32)cc1	-91	?	?	?	i	?
SMILES	HCMV antiviral	Vaccinia mCherry	FMDV inh	VACV Venus inh	Lassa entry inh	MARV entry inh
CN(C)c1ccc(NC(=S)c2ccccn2)cc1	-91	i	2.8µM	i	0.89µM	0.82µM
Cc1ccnc(Sc2ccc([N+](=O)[O-])cc2[N+](=O)[O-])n1	i	nt	?	nt	?	13µM
O=C(CSc1ncccn1)NC1CCS(=O)(=O)C1 (centres undefined)	i	nt	i	nt	nt	nt
CNCCC(Oc1ccccc1OC)c1ccccc1 (centres undefined)	i	?	i	i	?	18µM
Cc1ccccc1C1(CC(=O)N2CCCC(C)C2)CC(=O)N(Cc2cccnc2)C1=O (centres undefined)	nt	i	i	i	nt	nt
Cc1ccc2c(c1)N(C(=O)C1CCN(S(=O)(=O)c3c(C)noc3/C=C/c3ccccc3F)CC1)CCO2	i	i[7.34 µM]	i	i[7.34 µM]	i	nt
FC(F)Oc1ccc(-c2csc(NNC3=NCCCCC3)n2)cc1	i	i	28µM	i	?	?
C[C@H](NC(=O)N1CCc2nc(-c3ccccc3)c3c(c2C1)CO[C@@H](C)C3)c1ccccc1	nt	nt	nt	nt	nt	i
COc1ccc(N(C(=O)Cc2cccs2)C(C(=O)NC2CCCC2)c2ccncc2)cc1OC (centres undefined)	i	i	i	i	i	i
CCC(C)Nc1nc(C)nc2c1oc1ccccc12 (centres undefined)	i	nt	?	nt	nt	nt
CCN1C(=NCc2ccccc2)N[C@@H](CCc2ccccc2)[C@H](C(=O)OC)[C@H]1C	nt	nt	nt	nt	nt	i
CCOc1ccc(N(CC)S(=O)(=O)N2CCCC(C(=O)Nc3ccc(OC)c(Cl)c3)C2)cc1 (centres undefined)	i	i	i	i	?	nt
CCCN(CCC)C(=O)CSc1nc2n[nH]c(C)c2c(=N)n1-c1ccc(OC)cc1	i	nt	22µM	?	?	?
CCCCNC(=O)CSc1nc2cc3c(cc2c(=O)n1CCCCCC(=O)NCCc1ccc(OC)c(OC)c1)OCO3	i	i	i	i	i	nt
CCOc1ncccc1C(=O)OCC(=O)Nc1ccc(-c2nc3ccc(C)cc3s2)cc1	i	?	i	?	?	12.6µM
CCOC(=O)C1CCCN(c2c(N3CCC(N4CCCCC4)CC3)c(=O)c2=O)C1 (centres undefined)	i	i	i	i	nt	i
COC(=O)C1=C[C@H]([C@@H](C)[C@H](OC)c2ccccc2Br)[C@H]2[C@H]1c1ccccc1N2C	nt	nt	nt	nt	?	i
Cc1onc(-c2ccccc2)c1CNS(=O)(=O)c1cccc(Br)c1	-73	i[7.34 µM]	i	i[7.34 µM]	i	?
COc1ccc(C(C)(C)C)cc1NC(=O)OC[C@@H]1CSCCS(=O)(=O)N1	i	nt	nt	nt	i	nt
O=C(CSc1nccn1-c1ccc(F)cc1)Nc1ccc2c(c1)OCO2	?	nt	i	i	i	i
C=C[C@H](CC(C)C)N(Cc1ccccc1)S(=O)(=O)N(Cc1ccc(OC)cc1)[C@H](C=C)CC(C)C	i	i	?	i	nt	nt
O=C(c1ccccc1)c1nn(-c2ccc(Cl)cc2)c(=O)cc1C(F)(F)F	-104	?	28µM	i	11µM	8.9µM
O=C(NC1CCCCCCC1)c1cc(F)c(F)cc1Cl	-61	nt	i	nt	nt	nt
Cc1ccc(NC(=O)Cn2c(=O)ccc3cc(S(=O)(=O)N4CCC(C)CC4)ccc32)cc1C	i	i	i	i	i	nt
